Measurements taken from PubChem BioAssay (Tox21).
Results filed as inconclusive are left out. Values without a mark were called inactive. The source made the active and inactive calls. Calls come from the whole dose curve; as a rule, active = well fitted cell-killing curve with a large enough effect in the repeat runs; inconclusive = weak or mixed curves, or effect the other way; inactive = flat fitted curve, though single readings scatter.

assay: qHTS assay to identify small molecule antagonists of the constitutive androstane receptor (CAR) signaling pathway - cell viability counter screen (AID 1224837); settings: HepG2-CYP2B6-hCAR viability, CellTiter-Fluor, 23 h, co-treated with 50 nM CITCO; series mostly up to 92.4 µM; note: nearly all actives have a fitted effect of over 45% in size
Text: National Center for Advancing Translational Sciences [NCATS]
NIH Chemical Genomics Center [NCGC]
U.S. Environmental Protection Agency [EPA]
National Institutes of Environmental Health Sciences [NIEHS]
National Toxicology Program [NTP]
U.S. Food and Drug Administration [FDA]
The constitutive androstane receptor (CAR) is a nuclear receptor which regulates multiple drug metabolizing enzymes (DMEs) and transporters. Activating CAR will generally increase the transcription and subsequent translation of CYP2B6 and CYP3A4. These two DMEs represent about 50% of the drug metabolizing potential in the body. When CAR is deactivated, the metabolizing potential in the body will decrease, subsequently increasing the toxicity in the body or lowering the therapeutic potential of a pro-drug. Recently, there have also been studies performed indicating CARs role in energy metabolism and cancer therapy. Therefore, inhibiting CARs activity could have a potential effect on diabetes and cancer. Identifying environmental toxins and compounds which modulate CAR, through the use of the Tox21 10K compound collection, will be an important step in determining the toxicity and potential therapeutic effects these factors will have on the human body. To differentiate true CAR antagonists from cytotoxic substances, the assay is multiplexed with a cell viability assay.
Tox21 Assay Protocol Summary:
A double-stable (hCAR and CYP2B6-2.2kb) transfected cell line, derived from human hepatoma (HepG2) cells, was utilized for the duration of the quantitative high-throughput screens. The HepG2-CYP2B6-hCAR cells were dispensed at 2500 cells/4 uL/well in 1536-well white solid bottom plates using a Multidrop Combi. After the assay plates were incubated at 37 C/5% CO2 for 4 hrs, 23 nL of compounds at 15 concentrations (from 5-48 columns) or positive control (from 1 to 4 columns) were transferred to the assay plates using a Pintool station. One uL of CITCO (final concentration = 50 nM) was added, using a Flying Reagent Dispenser, inside each well. After a 23 hr incubation period at 37 C/5% CO2, 1 uL of CellTiter-Fluor reagent was added into each well of the assay plates using a Flying Reagent Dispenser. The fluorescence intensity in the plates was then measured using a ViewLux plate reader.
% is set by controls: 0 for no effect and ±100 for the full control effect.

| SMILES | outcome | activity change, negative = cytotoxicity |
| --- | --- | --- |
| COc1ccc(COC=O)cc1 | inactive |  |
| NC(=S)Nc1cccc2ccccc12 |  | -0.426% [at 8.39 µM] |
| O=[N+]([O-])c1ccc(Oc2ccc([N+](=O)[O-])cc2)cc1 | inactive |  |
| C1C2OC2C2C1C1CC2C2OC12 (stereo not given) | inactive |  |
| O=[N+]([O-])c1ccc(CCO)cc1 | inactive |  |
| C=C(C)[C@H]1CC=C(C)CC1 | inactive |  |
| CCCCc1ccc(N)cc1 | inactive |  |
| CC(=O)N[C@@H](CCC(N)=O)C(=O)O | inactive |  |
| COc1ccc(N=[N+]([O-])c2ccc(OC)cc2)cc1 | inactive |  |
| CCCCCCCCC=O | inactive |  |
| CCCOc1ccccc1-c1nc2n[nH]nc2c(=O)[nH]1 | inactive |  |
| CCCCCCCCCCCl | inactive |  |
| CC1CCN(CCCC(=O)c2ccc(F)cc2)CC1 | inactive |  |
| CCC(C)(C)C1CCC(OC)CC1 (stereo not given) | inactive |  |
| C=C[Si](OC)(OC)OC | inactive |  |
| C#CC(O)C(CC)CCCC (stereo not given) | inactive |  |
| CCCCCCCCCCCCCCCCCCOCC(O)CO (stereo not given) | inactive |  |
| c1ccc(CCCc2ccccn2)cc1 | inactive |  |
| CCC(C(=O)NC(N)=O)c1ccccc1 (stereo not given) | inactive |  |
| CC(C)N1C(=O)c2ccccc2C1=O | inactive |  |

| SMILES | outcome | activity change, negative = cytotoxicity |
| --- | --- | --- |
| CCCCCCC(=O)OCC | inactive |  |
| CCCOCC(C)OCC(C)O (stereo not given) | inactive |  |
| CCOC(=O)Nc1ccc2c(c1)N(C(=O)CCN1CCOCC1)c1ccccc1S2 | inactive |  |
| O=C(O)c1cccc(C(=O)O)n1 | inactive |  |
| CCCCCCCCN(C)CCCCCCCC | inactive |  |
| [O-][N+](=Nc1ccccc1)c1ccccc1 | inactive |  |
| NC(N)=NS(=O)(=O)c1ccc(N)cc1 | inactive |  |
| C=C(C)C(=O)NCCCN(C)C | inactive |  |
| Oc1cc(O)c2c(c1)O[C@H](c1ccc(O)c(O)c1)[C@H](O)C2 | inactive |  |
| O=C(O)Cc1cc(I)c(Oc2cc(I)c(O)c(I)c2)c(I)c1 | inactive |  |
| Nc1ncnc2c1ncn2Cc1c(F)cccc1Cl | inactive |  |
| CC(=O)OC(C)(C)C | inactive |  |
| CC(=O)O[C@H](CC(=O)[O-])C[N+](C)(C)C | inactive |  |
| CC(C=O)Cc1ccc(C(C)C)cc1 (stereo not given) | inactive |  |
| COc1cc(O)cc(O)c1 | inactive |  |
| C=C(C)C(=O)OCCCCCCCCCCCCCCCCCC |  | 4.26% [at 19 µM] |
| O=C(O)C(O)[C@H](O)[C@@H](O)[C@H](O)[C@H](O)CO (stereo not given in full) | inactive |  |
| N[C@@H](CS)C(=O)O | inactive |  |
| NC(=O)c1c(Cl)cccc1Cl | inactive |  |
| CCCC(C)CO (stereo not given) | inactive |  |
